The text below walks through data of PubChem BioAssay (Tox21).

Experiment [1] can be described thus: qHTS assay to identify small molecule antagonists of the retinoid acid receptor (RAR) signaling pathway - cell viability counter screen (AID 1159551). Also: nearly all actives have a fitted effect of over 35% in size. Also: potency is read from the fitted curve at half-maximal effect. Summed up:
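C3RL4 RARE-luciferase line; cpds + retinol 1 uM final, 6 h, 37 C/5% CO2; CellTiter-Glo ATP luminescence, 30 min RT.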
For orientation: qHTS replaces the single test concentration by a dilution series.

Experiment [2] can be described thus: qHTS assay to identify small molecule antagonists of the retinoic acid receptor (RAR) signaling pathway (AID 1159552; also: nearly all actives have a fitted effect of over 50% in size; also: potency is read from the fitted curve at half-maximal effect). In outline:
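C3RL4 RARE-luc cells, overnight plating; retinol 1 uM final added right after compound; 6 hr 37 C; luciferase read at 30 min RT.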

A short description of experiment [3]: qHTS assay to identify small molecule antagonists of the estrogen related receptor (ERR) signaling pathway - cell viability counter screen (AID 1224818). Also: series mostly up to about 46 µM. In outline: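 Fluorescence from CellTiter-Fluor, read 30 min after reagent addition at 37 C, measured viability of ERR cells exposed to compounds for 17.5 h. Cells had settled 6 h before dosing.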
A short description of experiment [4]: qHTS assay to identify small molecule antagonists of the estrogen related receptor signaling pathway with the pleiotropic PPARgamma coactivator (PGC) cell viability counter screen (AID 1224822; also: series mostly up to about 46 µM). In outline: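 Fluorescence read-out of CellTiter-Fluor after 30 min at 37 C; PGC/ERR cells, 2,000 per well, had been exposed to DMSO-dissolved compounds for 17.5 h following a 6 h pre-incubation.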

Experiment [5] in a line: qHTS assay to identify small molecule agonists of the estrogen related receptor (ERR) signaling pathway (AID 1224820). In outline:
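After 6 h plating (2,000 cells/well) and 18 h compound treatment at 37 C, ERR cells were lysed with One-Glo and luminescence read after 30 min at room temperature.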

Experiment [6] can be described thus: qHTS assay to identify small molecule antagonists of the estrogen related receptor (ERR) signaling pathway from Tox21 library - cell viability counter screen (AID 1224834). Also: nearly all actives have a fitted effect of over 30% in size. Also: potency is read from the fitted curve at half-maximal effect. Summed up:
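Multiplexed viability counter screen in ERR cells: 17.5 h compound exposure at 37 C, CellTiter-Fluor added, 30 min at 37 C/5% CO2, fluorescence read.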

Experiment [7] in a line: qHTS assay to identify small molecule agonists of the retinoic acid receptor (RAR) signaling pathway (AID 1159553). Also: potency is read from the fitted curve at half-maximal effect. Summed up:
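RARE-luc C3RL4 cells; overnight attachment 37 C/5% CO2; compound (DMSO) 6 hr; luciferase reagent, 30 min RT; luminescence read-out.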

For experiment [8], the system named is estrogen-related receptor alpha (ERRalpha) with PGC-1alpha coactivator, human. The experiment is described as follows: qHTS assay to identify small molecule antagonists of the estrogen related receptor signaling pathway with the pleiotropic PPARgamma coactivator (PGC) (AID 1224821; calls by dose curve;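 also: series mostly up to about 46 µM; lower luminescence signal means antagonism of PGC/ERR signalling; nearly all actives have a fitted effect of over 50% in size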). In outline: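 Luminescence from One-Glo luciferase reagent (30 min, room temperature) measured after 18 h compound treatment at 37 °C. Cells carry the PGC/ERR reporter and were seeded 6 h prior to dosing.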

Experiment [9] can be described thus: qHTS assay to identify small molecule agonists of the estrogen related receptor signaling pathway with the pleiotropic PPARgamma coactivator (PGC) (AID 1224823). Summed up:
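Luminescence from One-Glo reagent (30 min, room temperature) was read after 18 h compound treatment at 37 C of PGC/ERR cells plated 6 h beforehand; compounds delivered in DMSO by pin tool.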

Several values for one entry are separate records, joined by “and”; a condition that tells them apart may be missing. Equal entries are not always repeated. Results filed as inconclusive are left out. Values without a mark were called inactive. Activity calls are given as the source filed them. Unless noted, calls follow the shape of the dose curve; as a rule, active = well fitted curve in the direction sought with a large enough effect in the repeat runs; inconclusive = weak or mixed curves; inactive = no such curve, though single readings can be large; an effect the other way counts as inactive or inconclusive.
% is scaled to controls: 0 for no effect and ±100 for the full control effect.

Take `CN(C)c1ccc(N=NS(=O)(=O)O)cc1`: the Potency result in [1], in experiment [2], in experiment [3] and in [4] was “inactive” in each case.

Consider `CSc1ccc2c(c1)N(CCC1CCCCN1C)c1ccccc1S2` (stereo not given), for which the Potency in experiment [1] is 60.9 µM (active); in experiment [2], 24.2 µM (active) and 29.8 µM (active); in experiment [6], 43.1 µM (active) and 33.5 µM (active). In addition, the call in experiment [5] was inactive.

Regarding `O=C(Nc1ccc(Cl)cc1)Nc1ccc(Cl)c(C(F)(F)F)c1`, the results for the Potency in [1], in experiment [2] and in experiment [6] were 29.8 µM (active), 23.7 µM (active) and 11.9 µM (active), respectively. The Potency result in experiment [7] is “inactive”.

For the molecule `CCC1CCCCC1`, the Potency entry in [1], in [2] and in experiment [6] was “inactive” throughout.

In the case of `CC1(C)C(=O)N(Br)C(=O)N1Br`, the Potency entry in experiment [1], in experiment [2], in experiment [7] and in experiment [6] was “inactive” throughout.

Consider `CCCCCCOc1ccc(O)cc1`, for which the Potency result in [1] and in experiment [2] was “inactive” throughout. For the same molecule, the Potency in experiment [7] is 0.611 µM (active); in experiment [6], 27.3 µM (active).

In the case of `O=C(O)CC(=O)O`, the Potency result in [1], in [2], in experiment [7] and in [6] was “inactive” in each case.

With `CCC1(c2cnc[nH]2)Cc2ccccc2C1`, the Potency entry in experiment [1], in experiment [2], in [7] and in [6] was “inactive” in each case.

As for `CCC(C)C(=O)OC` (stereo not given), the Potency result in experiment [1], in experiment [2] and in experiment [6] was “inactive” in each case.

For `CCCCCCCC(=O)OCC`, the Potency entry in [1], in [2] and in [6] was “inactive” in each case.

For the molecule `Cc1ccc2ccc3cccc4ccc1c2c34`, the Potency result in experiment [1], in experiment [2], in experiment [7] and in experiment [6] was “inactive” in each case.

On to `N[C@@H](CSSC[C@H](N)C(=O)O)C(=O)O`, for which the activity change, negative = cytotoxicity in experiment [1] was -1.26% [at 0.349 µM]. For the same molecule, in experiment [2], the activity, negative = inhibition is 36.8% [at 0.349 µM]. In experiment [6], the viability change, negative = cytotoxic was 4.71% [at 0.349 µM].

As for `SCCCCCCCCS`, the Potency entry in experiment [1], in experiment [2], in experiment [7] and in experiment [6] was “inactive” each time.

Consider `CN1CCN(C2Cc3ccccc3Sc3ccc(Cl)cc32)CC1` (stereo not given), for which the Potency entry in experiment [1] and in experiment [3] was “inactive” in each case. Also, in experiment [2], the Potency was 29.8 µM (active). The molecule was called inactive in experiment [5], in experiment [8] and in experiment [9].

On to `CCCCCCCC/C=C\CCCCCCCC(=O)OCCOC(=O)CCCCCCC/C=C\CCCCCCCC`, for which the Potency result in experiment [1], in experiment [2], in experiment [7] and in [6] was “inactive” each time.

Consider `O=C1OC(=O)c2ccc3c4c(ccc1c24)C(=O)OC3=O`, for which the Potency entry in [1], in [2] and in experiment [6] was “inactive” throughout.

Regarding `CC(C)(c1cc(Br)c(O)c(Br)c1)c1cc(Br)c(O)c(Br)c1`, the Potency result in [1], in experiment [2], in experiment [7] and in experiment [6] was “inactive” in each case.

As to `Cc1ccc(-n2[nH]c(C)c(N=Nc3cccc(-c4cccc(C(=O)O)c4)c3O)c2=O)cc1C`, the Potency entry in experiment [1] and in experiment [2] was “inactive” throughout. For the same molecule, the Potency in [7] and in [6] was 29.8 µM (active) each time.

Consider `COc1cc(C=C2CCC/C(=C\c3ccc(O)c(OC)c3)C2=O)ccc1O`, for which the Potency entry in experiment [1] and in experiment [2] was “inactive” throughout. Further, the Potency in experiment [7] and in experiment [6] was 13.3 µM (active) in each case.

With `CCCCCCCCCCCC(=O)N(CC)CC`, the Potency result in experiment [1], in experiment [2], in experiment [7] and in [6] was “inactive” throughout.

In the case of `O=c1cccc[nH]1`, the Potency result in experiment [1], in experiment [2] and in experiment [6] was “inactive” in each case.

With `CN(C)c1ccc(N=Nc2ccccc2C(=O)O)cc1`, the Potency result in [1] and in [2] was “inactive” throughout. Also, the figures for the Potency in experiment [7] and in experiment [6] were 1.09 µM (active) and 48.6 µM (active), respectively.

Consider `Cc1cc(C)c(C=O)c(C)c1`, for which the Potency result in experiment [1], in experiment [2] and in experiment [6] was “inactive” throughout.

On to `C[Si](C)O[Si](C)C`, for which the Potency result in experiment [1], in [2] and in experiment [6] was “inactive” throughout.

Turning to `C=CC(=O)OCCN(CC)CC`, the Potency result in [1], in experiment [2] and in experiment [6] was “inactive” in each case.

For `CC1CNCC(C)O1` (stereo not given), the Potency result in [1], in experiment [2] and in experiment [6] was “inactive” throughout.

As to `CCN(CC)c1cccc(C)c1`, the Potency result in experiment [1], in [2] and in experiment [6] was “inactive” each time.

Take `CC(=O)c1ccccc1N`: the Potency entry in experiment [1], in experiment [2] and in experiment [6] was “inactive” each time.

As to `CCO[Si](C)(C)OCC`, the Potency result in experiment [1], in experiment [2] and in experiment [6] was “inactive” throughout.

As to `CCc1cccc(CC)c1NC(=O)C(=O)O`, the Potency entry in experiment [1], in experiment [2] and in [6] was “inactive” each time.

Turning to `CCCC(=O)OCC(COC(=O)CCC)OC(=O)CCC`, the Potency result in experiment [1], in [2] and in experiment [6] was “inactive” each time.

As to `CCCCCCCCCCCCN(CCO)CCO`, the Potency in experiment [1] was 68.3 µM (active); in experiment [2], 54.3 µM (active); in [6], 68.3 µM (active).

For `Cc1cccc(C)n1`, the Potency entry in [1], in experiment [2] and in experiment [6] was “inactive” throughout.

As for `Cc1c(C(=O)O)cccc1[N+](=O)[O-]`, the Potency entry in experiment [1], in experiment [2] and in experiment [6] was “inactive” each time.

Turning to `CCOC(=O)C1=C(C)NC(C)=C(C(=O)OCC)C1c1ccccc1/C=C/C(=O)OC(C)(C)C`, in [1], the Potency result was “inactive”. For the same molecule, the Potency in experiment [2] and in experiment [6] was 29.8 µM (active) throughout.

Take `O=S(=O)(O)c1cc(S(=O)(=O)O)c2ccc3c(S(=O)(=O)O)cc(S(=O)(=O)O)c4ccc1c2c43`: in [1], the activity change, negative = cytotoxicity is 4.17% [at 19 µM]. Moreover, the activity, negative = inhibition in [2] is 14.4% [at 19 µM]. The viability change, negative = cytotoxic in experiment [6] was 4.03% [at 19 µM].

Take `C/C=C/CO`: the Potency entry in experiment [1], in experiment [2] and in experiment [6] was “inactive” each time.

With `CN1CN(C)CN(C)C1`, the Potency entry in experiment [1], in [2] and in experiment [6] was “inactive” each time.

For `CCc1ccc(C)nc1`, the Potency entry in experiment [1], in experiment [2] and in experiment [6] was “inactive” in each case.
